Records with an inconclusive call do not appear. Values without a mark were called inactive. Activity calls are given as the source filed them. Calls follow the shape of the dose curve; as a rule, active = well fitted curve in the direction sought with a large enough effect; inconclusive = small, poorly fitted or top-dose-only effect, or another doubt; inactive = no such curve, though single readings can be large; an effect the other way counts as inactive or inconclusive.
biological target: Aldehyde dehydrogenase, mitochondrial (Homo sapiens) (UniProt P05091); test: qHTS for Inhibitors of the Aldehyde Dehydrogenase Family (ALDH2) Primary screen (AID 2061308); settings: ALDH2 enzyme inhibition qHTS, 1536-well; series mostly up to 56 µM; activity change, negative = inhibition: at the top concentration;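 also: plate controls were vehicle for no effect and reference inhibitor for full effect; nearly all actives have a fitted effect of over 55% in size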

Structure (SMILES) | activity change, negative = inhibition
O=C(NC1(c2ccccc2)CC1)c1c(CN2CCC(N3CCCCC3)CC2)c(-c2cccc(C(F)(F)F)c2)nc2cc(Br)ccc12 | 7.36%
CCC(C)CNCC(=O)N1CCc2sccc2C1COc1cccc(C)c1 (stereo unspecified) | -2.61%
C=CC(=O)Nc1cccc(CN2C(=O)N(c3c(Cl)c(OC)cc(OC)c3Cl)Cc3cnc(NCCCCN(CC)CC)nc32)c1 | 12.3%
C[C@@H](O[C@H]1OCCN(Cc2n[nH]nc2CN(C)C)[C@H]1c1ccc(F)cc1)c1cc(C(F)(F)F)cc(C(F)(F)F)c1 | -3.46%
Cc1ccccc1-c1cc(N2CCN(C)CC2)ncc1N(C)C(=O)C(C)(C)c1cc(C(F)(F)F)cc(C(F)(F)F)c1 | 5.55%
CC(C)(C)c1ccc(CN2CCN(C(c3ccccc3)c3ccc(Cl)cc3)CC2)cc1 (stereo unspecified) | -15.1%

biological target: Retinaldehyde dehydrogenase 3 (Homo sapiens) (UniProt P47895); test: qHTS for Inhibitors of the Aldehyde Dehydrogenase Family (ALDH1A3) Validation screen (AID 2061312); settings: ALDH1A3 enzyme inhibition qHTS validation, fluorescence; series mostly up to 84.7 µM; activity change, negative = inhibition: at the top concentration; also: nearly all actives have a fitted effect of over 45% in size; also: potency is read from the fitted curve at half-maximal effect; as to activity change, negative = inhibition: % is scaled to controls: 0 for no effect and ±100 for the full control effect

Structure (SMILES) | activity change, negative = inhibition | Potency
COc1ccc(N(C(=O)Nc2c(C)cccc2C)c2cc(Nc3ccc(N4CCN(C)CC4)cc3)ncn2)c(OC)c1 | -20.2% | –
CC1CCN(C(c2ccc(F)cc2)c2ccc(C(C)C(=O)O)cc2-c2ccc(C(F)(F)F)cc2)CC1 (stereo unspecified) | 15.5% | –
C#CCNCc1cc2cc(OCc3ccccc3)ccc2[nH]1 | 47.2% | –
O=C(NC1CCN(CCCCC2(C(=O)NCC(F)(F)F)c3ccccc3-c3ccccc32)CC1)c1ccccc1-c1ccc(C(F)(F)F)cc1 | 208% | –
CNC(=O)c1ccccc1Nc1nc(Nc2ccc3c(c2OC)CCCC(N2CCN(CCO)CC2)C3)ncc1Cl (stereo unspecified) | 137% | –
COc1ccc(C2=NC(c3ccc(Cl)cc3)C(c3ccc(Cl)cc3)N2C(=O)N2CCNC(=O)C2)c(OC(C)C)c1 (stereo unspecified) | -3.53% | –
CC(=O)N1c2ccc(-c3ccc(C(=O)O)cc3)cc2C(Nc2ccc(Cl)cc2)CC1C (stereo unspecified) | 44.6% | –
Fc1ccc(-n2cc(CCCCN3CCC4(CC3)OCc3ccccc34)c3ccccc32)cc1 | 55.6% | –
COc1ccc2cc1Oc1ccc(cc1)C[C@H]1c3c(cc4c(c3Oc3cc5c(cc3OC)CCN(C)[C@@H]5C2)OCO4)CCN1C | 71.9% | –
Fc1ccc(C2CCNC[C@H]2COc2ccc3c(c2)OCO3)cc1 (stereo partly specified) | 105% | –
CC(Oc1cc(-n2cnc3ccc(CN4CCN(C)CC4)cc32)sc1C(N)=O)c1ccccc1C(F)(F)F (stereo unspecified) | 36.2% | –
CC(=O)Nc1cccc2c1c(Sc1ccc(Cl)cc1)c(C)n2CC(=O)O | 93.1% | –
CN(c1nccc(=O)[nH]1)C1CCN(c2nc3ccccc3n2Cc2ccc(F)cc2)CC1 | 6.78% | –
Cc1nc2ccc(CN(C)c3ccc(C(=O)NC(CCC(=O)O)C(=O)O)s3)cc2c(=O)[nH]1 (stereo unspecified) | 11.7% | –
NC(=O)N1CCC(CC(=O)N2CCC(C3c4ncc(Br)cc4CCc4cc(Cl)cc(Br)c43)CC2)CC1 (stereo unspecified) | 13.8% | –
CCC[C@H]1C[C@H](C(=O)N[C@@H]([C@@H]2O[C@@H](SC)[C@@H](O)[C@@H](O)[C@@H]2O)[C@H](C)Cl)N(C)C1 | 32.2% | –
CN(C)C(=O)COC(=O)c1cc(-c2ccc(C3CCNCC3)cc2)c2ccc(-c3ccc(C(F)(F)F)cc3)cc2c1 | 13.3% | –
COc1ccc(NS(=O)(=O)c2sc3ccc(Cl)cc3c2C)cc1N1CCNCC1 | 11.4% | –
Cc1ccc(O)cc1Nc1ccnc(Nc2cccc(C(N)=O)c2)n1 | -15.1% | –
O=C(NC1Cc2ccccc2N(C[C@@H](O)CO)C1=O)c1cc2cc(Cl)sc2[nH]1 (stereo partly specified) | -16.7% | –

Structure (SMILES) | activity change, negative = inhibition | Potency
CCS(=O)c1nc(-c2cccc(OCc3ccccc3)c2)cc(C(F)(F)F)n1 (stereo unspecified) | 1.72% | –
CCN(CC)CCN(Cc1ccc(-c2ccc(C(F)(F)F)cc2)cc1)C(=O)Cn1c(SCc2ccc(F)cc2)nc(=O)c2c1CCC2 | 278% | –
CN(c1ccccc1CNc1nc(Nc2ccc3c(c2)CC(=O)N3)ncc1C(F)(F)F)S(C)(=O)=O | -20.4% | –
CC(C)c1nc(CN(C)C(=O)N[C@H](C(=O)N[C@@H](Cc2ccccc2)C[C@H](O)[C@H](Cc2ccccc2)NC(=O)OCc2cncs2)C(C)C)cs1 | 42.3% | –
CC(=O)N1CCN([C@H]2CCN(C(=O)N(C)[C@H](C)c3cc(C(F)(F)F)cc(C(F)(F)F)c3)[C@@H](c3ccc(F)cc3C)C2)CC1 | -24.9% | –
CC[C@H](/C=C/[C@@H](C)[C@H]1CC[C@H]2[C@@H]3CC=C4C[C@@H](O)CC[C@]4(C)[C@H]3CC[C@]12C)C(C)C | -13.7% [at 9.14 µM] | –
CC(C)(C(=O)NCC(F)(F)C(F)(F)F)C(=O)NC1C(=O)Nc2ccccc2-c2ccccc21 (stereo unspecified) | 21.1% | –
C=CS(=O)(=O)NC1CCN(C(=O)CNc2cc(I)c(Cl)cc2OC)CC1 | 6.85% | –
O=C(c1ccc(Cl)c([N+](=O)[O-])c1)N1CCN(c2ccccc2F)CC1 | -3.78% | –
CCN(Cc1ccccc1)C(=O)Cn1c(=O)n(C)c2cnc(-c3ccccc3)nc21 | 6.15% | –
COc1cc2ncnc(N3CCC(Oc4cnc5ccccc5n4)C3)c2cc1OC (stereo unspecified) | 87.9% | –
CN(C)Cc1ccc(-c2cnn3c(-c4cccc(NC(=O)c5cccc(C(F)(F)F)c5)c4)ccnc23)cc1 | 15.9% | –
O=C(NCc1nc2ccccc2c(=O)n1-c1ccc(F)cc1)Nc1ccc(Cl)c(C(F)(F)F)c1 | 27.5% | –
CC[C@H]1OC(=O)[C@H](C)[C@@H](O[C@H]2C[C@@](C)(OC)[C@@H](O)[C@H](C)O2)[C@H](C)[C@@H](O[C@@H]2O[C@H](C)C[C@H](N(C)C)[C@H]2O)[C@](C)(O)C[C@@H](C)C(=O)[C@H](C)[C@H]2OC(=O)O[C@@]21C | 0.548% | –
O=C(NC1(c2ccccc2)CC1)c1c(CN2CCC(N3CCCCC3)CC2)c(-c2cccc(C(F)(F)F)c2)nc2cc(Br)ccc12 | 132% | –
CCC(C)CNCC(=O)N1CCc2sccc2C1COc1cccc(C)c1 (stereo unspecified) | 6.54% | –
C=CC(=O)Nc1cccc(CN2C(=O)N(c3c(Cl)c(OC)cc(OC)c3Cl)Cc3cnc(NCCCCN(CC)CC)nc32)c1 | 164% | –
C[C@@H](O[C@H]1OCCN(Cc2n[nH]nc2CN(C)C)[C@H]1c1ccc(F)cc1)c1cc(C(F)(F)F)cc(C(F)(F)F)c1 | 35.3% | –
Cc1ccccc1-c1cc(N2CCN(C)CC2)ncc1N(C)C(=O)C(C)(C)c1cc(C(F)(F)F)cc(C(F)(F)F)c1 | -8.28% | –
CC(C)(C)c1ccc(CN2CCN(C(c3ccccc3)c3ccc(Cl)cc3)CC2)cc1 (stereo unspecified) | – | 31.6 µM (active)

— PubChem BioAssay (NCATS)
